Source: PubChem BioAssay AID624330 (Southern Research Specialized Biocontainment Screening …, 2012)
The whole screen tested about 340,000 compounds, of which about 2,100 (0.62%) were called active.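 Rule for the calls: active = first-screen hits whose inhibition reached a set limit at any dose in the follow-up dose series; inconclusive = inhibition above the set first-screen limit but never retested; inactive = the rest.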 Not all results are given here. Potency and affinity values are given separately.

target: Rac GTPase-activating protein 1 (Homo sapiens) (UniProt Q9H0H5); experiment: MgcRacGAP GTPase-activating activity inhibitors, confirmation, biochemical, ADP Hunter fluorescence, primary and confirmatory (AID 624330); conditions: MgcRacGAP-stimulated Rac1 GTP hydrolysis, at 30 µM, active compounds read high, GST-tagged Rac1 F28L mutant substrate;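 note: fluorescence reports GDP produced by GAP-driven GTP hydrolysis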
Sequence (Q9H0H5 whole entry, looked up): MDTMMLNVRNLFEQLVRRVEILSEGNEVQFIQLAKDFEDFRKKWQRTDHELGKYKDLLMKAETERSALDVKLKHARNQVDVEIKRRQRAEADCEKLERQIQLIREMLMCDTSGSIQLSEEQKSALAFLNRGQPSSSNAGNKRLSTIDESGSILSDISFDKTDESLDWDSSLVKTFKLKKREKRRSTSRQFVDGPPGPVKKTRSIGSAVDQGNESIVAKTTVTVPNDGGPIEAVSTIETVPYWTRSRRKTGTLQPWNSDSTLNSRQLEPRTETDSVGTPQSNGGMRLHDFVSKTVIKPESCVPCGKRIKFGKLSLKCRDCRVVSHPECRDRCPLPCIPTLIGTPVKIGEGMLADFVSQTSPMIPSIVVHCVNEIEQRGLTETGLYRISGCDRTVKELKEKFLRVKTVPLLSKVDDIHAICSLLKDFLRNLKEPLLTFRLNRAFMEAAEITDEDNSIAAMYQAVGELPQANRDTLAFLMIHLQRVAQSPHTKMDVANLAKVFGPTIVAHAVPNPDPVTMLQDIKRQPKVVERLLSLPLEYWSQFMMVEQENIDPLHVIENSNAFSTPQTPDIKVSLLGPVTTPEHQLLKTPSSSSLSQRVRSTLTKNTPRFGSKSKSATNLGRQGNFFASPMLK

Structure (SMILES) | inhibition
Cc1ccc(N=Nc2c(N)nn3c(C)cc(C)nc23)cc1 | 7.06% (inactive)
Cc1cc(C)n2nc(N)c(N=Nc3ccccc3)c2n1 | 13.3% (inactive)
Nc1nn2c(-c3ccccc3)cc(=O)[nH]c2c1N=Nc1ccc(Br)cc1 | 4.26% (inactive)
Cc1cc(C)n2nc(N)c(N=Nc3ccc(Cl)cc3)c2n1 | 8.06% (inactive)
COc1ccc(C(=O)NNC(=O)CSc2ccccc2)cc1 | 0.63% (inactive)
Cc1ccc(N(CC(=O)N2CCN(C3CCCCC3)CC2)S(=O)(=O)c2cccnc2)cc1 | -4.65% (inactive)
N#CC(C#N)=C1C(=O)N(CCN2CCCCC2)c2ccccc21 | -11.4% (inactive)
O=C(CSc1nc(NS(=O)(=O)c2ccccc2)cc(=O)[nH]1)Nc1ccc(Cl)cc1 | -0.7% (inactive)
NS(=O)(=O)c1ccc(CCNC(=O)CN2CCC(Cc3ccccc3)CC2)cc1 | 6.03% (inactive)
NS(=O)(=O)c1ccc(NC(=S)N2CCC(Cc3ccccc3)CC2)cc1 | 18.2% (inactive)
Cc1ccc(OCC(=O)NNC(=O)C2CC(=O)N(c3ccc4c(c3)OCCO4)C2)cc1 (stereo unspecified) | 6.61% (inactive)
O=C(CCc1nnc(CCCCc2ccccc2)o1)NCc1cc(F)ccc1F | 9.91% (inactive)
Cn1c(CCC(=O)OCC(=O)Nc2ccc(Oc3ccccc3)cc2)nc(=O)c2ccccc21 | 2.65% (inactive)
CC(C)Cc1n[nH]c(=O)[nH]1 | 4.75% (inactive)
COc1ccc(C=C2NC(=O)NC2=O)cc1O | 10.9% (inactive)
O=C1NC(=O)/C(=C/c2cccc(O)c2)N1 | 5.03% (inactive)
COc1cc(/C=C2\SC(=N)N(c3ccc(F)cc3)C2=O)ccc1O | 20.9% (inactive)
CCN(CC)c1ccc(/C=C2\NC(=O)NC2=O)cc1 | 30.9% (inactive)
COc1ccc(C=C2SC(=O)NC2=O)cc1OC | 6.99% (inactive)
O=C1NC(=O)C(=Cc2ccccc2)N1 | -1.98% (inactive)
CC1(C)CC(=O)C(C=NCCN2CCN(C(=O)c3ccc(F)cc3)CC2)=C(O)C1 | 0.28% (inactive)
COc1ccccc1CN1CC(C(=O)NCc2nccn2C)CCC1=O (stereo unspecified) | 10.1% (inactive)
COC(=O)[C@@]12CCCN1[C@H](c1ccc(-c3ccccc3)cc1)[C@H]1C(=O)N(C)C(=O)[C@H]12 | 8.21% (inactive)
COc1ccc(CCNC(=O)Cn2ccc3c(OC)cccc3c2=O)cc1OC | 8.24% (inactive)
CCOC(=O)C1=C(COC(=O)/C=C/c2cccc(Br)c2)NC(=O)NC1C (stereo unspecified) | 2.35% (inactive)
Cc1cccc(C)c1-n1nnnc1C1(Nc2ccccc2)CCCCC1 | 8.6% (inactive)
